Reference: PubChem BioAssay AID720492 (Broad Institute, 2013)
Activity calls are given as the source filed them.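 Rule for the calls: active = unnormalized dose curve rising to cross level 40 at or below the top tested dose; inconclusive = flat fit at moderately raised activity, or poor fit; inactive = the rest.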

Assay: miR-27b level by RT-PCR, dose response, miR-122 / miR-27b project, Huh7 cells, cherry-pick, activator set (AID 720492)
Details: Huh7 miR-27b levels, qRT-PCR, 48 h; series mostly up to 35 µM

outcome, inactive:
CNC[C@@H]1Oc2cc(C#CC3CCCCC3)ccc2S(=O)(=O)N([C@@H](C)CO)C[C@@H]1C, CCCC#Cc1ccc2c(c1)O[C@H](CN(C)C(=O)c1ccncc1)[C@H](C)CN([C@@H](C)CO)S2(=O)=O, C/C=C/c1cnc2c(c1)C(=O)N([C@@H](C)CO)C[C@H](C)[C@H](CN(C)S(=O)(=O)c1ccc(OC)cc1)O2, C[C@@H]1CN([C@H](C)CO)S(=O)(=O)c2ccc(C#Cc3ccncc3)cc2O[C@@H]1CN(C)C(=O)C1CCOCC1, CN1C(=O)c2cc(NC(=O)c3cccc(F)c3)ccc2OC[C@H]2O[C@H](CC(=O)O)CC[C@@H]21, CN1C(=O)c2cc(NC(=O)c3cccc(F)c3)ccc2OC[C@@H]2O[C@H](CC(=O)O)CC[C@H]21, COCC(=O)N(C)C[C@@H]1Oc2ncc(-c3ccc(C#N)cc3)cc2C(=O)N([C@@H](C)CO)C[C@@H]1C, C[C@H]1CN([C@@H](C)CO)S(=O)(=O)c2ccc(C#Cc3ccncc3)cc2O[C@H]1CN(C)C(=O)C1CCOCC1, Cc1cccc(NC(=O)Nc2ccc3c(c2)C(=O)N(C)[C@@H]2CC[C@H](CC(=O)NCc4ccccc4Cl)O[C@H]2CO3)c1, COc1ccc(-c2cnc3c(c2)C(=O)N([C@@H](C)CO)C[C@H](C)[C@H](CN(C)S(=O)(=O)c2ccc(OC)cc2)O3)cc1, COCC(=O)N(C)C[C@H]1Oc2cc(-c3ccc(C#N)cc3)ccc2S(=O)(=O)N([C@@H](C)CO)C[C@H]1C, C[C@H]1CN([C@@H](C)CO)C(=O)c2cc(-c3ccc(C#N)cc3)cnc2O[C@H]1CN(C)Cc1cncnc1, COc1cccc(C(=O)Nc2ccc3c(c2)C(=O)N(C)C[C@@H](OC)[C@@H](C)CN[C@@H](C)CO3)c1, CO[C@@H]1CN(C)C(=O)c2cc(NC(=O)c3ccc4c(c3)OCO4)ccc2OC[C@H](C)NC[C@@H]1C, C[C@H](CO)N1C[C@H](C)[C@H](CN(C)C(=O)C2CCOCC2)Oc2cc(C#Cc3ccncc3)ccc2S1(=O)=O, COCC(=O)N(C)C[C@H]1Oc2cc(-c3ccccc3F)ccc2S(=O)(=O)N([C@H](C)CO)C[C@H]1C, COCC(=O)N(C)C[C@H]1Oc2cc(-c3ccc(C#N)cc3)ccc2S(=O)(=O)N([C@H](C)CO)C[C@H]1C, C[C@@H]1CN([C@@H](C)CO)S(=O)(=O)c2ccc(C#Cc3ccncc3)cc2O[C@H]1CN(C)C(=O)C1CCOCC1, C[C@@H]1CN([C@H](C)CO)S(=O)(=O)c2ccc(C#Cc3ccncc3)cc2O[C@H]1CN(C)C(=O)C1CCOCC1, C[C@H]1CN([C@@H](C)CO)C(=O)c2cc(-c3ccc(C#N)cc3)cnc2O[C@H]1CN(C)C(=O)c1ccccc1, CN1C(=O)c2cc(NC(=O)c3cccc(F)c3)ccc2OC[C@H]2O[C@H](CC(=O)O)CC[C@H]21
